The source of these data is PubChem BioAssay (NCATS).

The target in test [1] is Cytochrome P450 3A4 (Homo sapiens) (UniProt P08684). The test is described as follows: qHTS Assay for Activators of Cytochrome P450 3A4 (AID 885). Also: nearly all actives have a fitted effect of over 65% in size. The essentials: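 Quantitative HTS format: compounds preincubated with 20nM human CYP3A4 and Luciferin-PPXE substrate at KM, reaction started by NADPH regeneration, stopped after 60 min, luciferase luminescence read 20 min later.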
Cytochrome P450 3A4 (Homo sapiens), sequence (P08684 whole entry, looked up): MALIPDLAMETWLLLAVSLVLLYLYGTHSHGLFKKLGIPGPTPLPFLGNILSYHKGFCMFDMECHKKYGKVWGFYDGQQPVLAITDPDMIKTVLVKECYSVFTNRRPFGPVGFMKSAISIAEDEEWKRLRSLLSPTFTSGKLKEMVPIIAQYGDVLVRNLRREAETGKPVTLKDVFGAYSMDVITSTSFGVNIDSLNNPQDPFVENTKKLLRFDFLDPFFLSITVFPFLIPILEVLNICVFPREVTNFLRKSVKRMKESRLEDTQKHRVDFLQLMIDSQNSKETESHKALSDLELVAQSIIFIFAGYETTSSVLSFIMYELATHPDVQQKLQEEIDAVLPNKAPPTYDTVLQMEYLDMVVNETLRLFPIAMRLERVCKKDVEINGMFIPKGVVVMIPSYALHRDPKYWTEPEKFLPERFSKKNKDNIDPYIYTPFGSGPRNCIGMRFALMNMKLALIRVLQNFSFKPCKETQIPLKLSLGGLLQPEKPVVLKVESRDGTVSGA

Test [2] in a line: Confirmation and Secondary Assay for Modulators of Hemoglobin Beta Chain Splicing at IVS2 705 locus (AID 930).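 Also: HeLa cells stably expressing the EGFP-705 splicing reporter; GFP fluorescence per well restored by corrected splicing of the IVS2-705 intron in EGFP; % of control where 0% means no effect.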 In short, it runs like this: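 HeLa EGFP-705 reporter; 500 cells/well, o/n 37C 5% CO2; cpd 2 d; 488 ex/500-520 em laser scan; total peak GFP intensity/well. Ref: 500 nM […] antisense PNA.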
A short description of test [3]: qHTS Assay for Lipid Storage Modulators (AID 1519; calls by dose curve; as to activity change, negative = inhibition: % is scaled to controls: 0 for no effect and ±100 for the full control effect). Particulars: Drosophila S3 cells, BODIPY lipid droplet/cell ratio, laser cytometry, cells loaded with oleic acid; for activity change, negative = inhibition: at 57.5 µM (top of the series). In short, it runs like this:
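Cells seeded at 5,000 per well were treated with compounds over a concentration series and loaded with oleic acid (400 uM, as added). Lipid droplet fluorescence (488 nm excitation, 500-530 nm channel) was read by laser-scanning cytometry and normalized to 20 uM Triacsin C.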
(qHTS replaces the single test concentration by a dilution series.)

The nature of test [4]: Confirmation and Secondary Assay for Modulators of Hemoglobin Beta Chain Splicing at IVS2 654 locus (AID 910).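 Also: HeLa cells stably carrying EGFP split by mutant beta-globin IVS2-654 intron; per-well total GFP intensity by laser scanning cytometry after 2-day treatment; % of control where 0% means no effect.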 The essentials:
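Readout: per-well total peak green fluorescence (488 nm ex, 500–520 nm em) from objects 5–250 µm, reflecting correct splicing of an EGFP-654 reporter. Compounds were applied for 2 days at 37 °C to overnight-plated HeLa EGFP-654 cells; controls were DMSO and 500 nM IVS2-654 PNA.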

In test [5] the target is Cytochrome P450 2D6 (Homo sapiens) (UniProt P10635). The test is described as follows: Cytochrome P450 family 2 subfamily D member 6 (CYP2D6) small molecule antagonists: luciferase biochemical (cell-free) qHTS assay (AID 1645840; active = well fitted curve in the direction sought with a large enough effect in the repeat runs; an effect the other way counts as inactive or inconclusive; also: nearly all actives have a fitted effect of over 55% in size; also: potency is read from the fitted curve at half-maximal effect; as to activity change, negative = inhibition: % is scaled to controls: 0 for no effect and ±100 for the full control effect). The essentials:
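P450-Glo luminescent screen: recombinant CYP2D6 enzyme–proluciferin substrate mix preincubated with compound 10 min at room temperature, then NADPH regeneration added for 1 h at room temperature. Detection reagent added for 20 min; luciferin light read as relative luminescence units.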

[6] abbreviates: measured here: cell count channel max response.
Setting [7] is: measured here: lipid channel max response.

Inconclusive results are not listed. Active and inactive are the calls of the source. Unless noted, calls follow the shape of the dose curve; as a rule, active = well fitted curve in the direction sought with a large enough effect; inconclusive = small, poorly fitted or top-dose-only effect, or another doubt; inactive = no such curve, though single readings can be large; an effect the other way counts as inactive or inconclusive.

Cytochrome P450 2D6 (Homo sapiens), sequence (P10635 whole entry, looked up): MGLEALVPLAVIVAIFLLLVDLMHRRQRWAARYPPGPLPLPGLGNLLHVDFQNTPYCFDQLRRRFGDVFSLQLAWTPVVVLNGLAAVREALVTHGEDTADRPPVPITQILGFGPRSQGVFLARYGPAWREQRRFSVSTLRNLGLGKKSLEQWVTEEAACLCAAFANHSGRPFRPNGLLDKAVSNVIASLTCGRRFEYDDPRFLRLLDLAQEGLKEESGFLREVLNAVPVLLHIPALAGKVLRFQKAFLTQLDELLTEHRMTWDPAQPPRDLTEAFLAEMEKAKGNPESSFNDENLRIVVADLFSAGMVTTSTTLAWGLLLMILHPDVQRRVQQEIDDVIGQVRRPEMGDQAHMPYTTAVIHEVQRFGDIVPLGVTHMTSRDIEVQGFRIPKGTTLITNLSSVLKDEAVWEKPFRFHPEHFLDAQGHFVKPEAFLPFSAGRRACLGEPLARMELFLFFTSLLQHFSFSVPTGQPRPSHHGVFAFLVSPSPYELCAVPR

In the case of `O=c1c(O)c(-c2ccccc2)oc2cc(O)ccc12`, the Potency result in test [1] and in test [2] was “inactive” in each case. For the same compound, the activity change, negative = inhibition in test [3] is 6.29% (inactive). Moreover, the max response in test [3] (setting [6]) was -1.89%; in test [3] (setting [7]), 5.57%.
For the compound `CC1=C2C(=COC(C)C2C)C(=O)C(C(=O)O)=C1O` (stereo unspecified), the Potency result in test [4] and in test [2] was “inactive” throughout. Further, the activity change, negative = inhibition in test [3] is 4.18% (inactive). Also, the max response in test [3] (setting [6]) is -1.22%; in test [3] (setting [7]), 4.23%.
Take `C=CCCCCCCCCCCCC(O)CC(O)COC(C)=O` (stereo unspecified): the Potency result in test [1], in test [4] and in test [2] was “inactive” in each case. Further, the activity change, negative = inhibition in test [3] was 12.3% (inactive). Further, the max response came out at 4.88% in test [3] (setting [6]) and 15.5% in test [3] (setting [7]).
As for `CCC(C)(C)C(=O)OC1CC(C)C=C2C=CC(C)C(CCC3CC(O)CC(=O)O3)C21` (stereo unspecified), the Potency result in test [4] and in test [2] was “inactive” each time. Moreover, the activity change, negative = inhibition in test [3] is -9% (inactive). Besides, the max response is 2.37% in test [3] (setting [6]) and -4.92% in test [3] (setting [7]).
In the case of `NCCCCC(NC(CCc1ccccc1)C(=O)O)C(=O)N1CCCC1C(=O)O` (stereo unspecified), the Potency entry in test [4] was “inactive”. Further, the activity change, negative = inhibition in test [3] was 8.08% (inactive). Further, the results for the max response in test [3] (setting [6]) and in test [3] (setting [7]) were 11.1% and 24.7%, respectively.
In the case of `O=C(/C=C/c1ccccc1)c1ccc(O)cc1O`, the Potency entry in test [1], in test [4] and in test [2] was “inactive” in each case. The activity change, negative = inhibition in test [3] is -11.9% (inactive). For the same compound, the max response in test [3] (setting [6]) is 1.3%; in test [3] (setting [7]) it was -11.1%.
As to `COc1ccc(-c2coc3cc(O)ccc3c2=O)c(O)c1O`, the Potency result in test [4] and in test [2] was “inactive” throughout. The activity change, negative = inhibition in test [3] is 8.68% (inactive). Further, the max response in test [3] (setting [6]) was -1.1%; in test [3] (setting [7]) it was 7.57%.
With `CC(C)=CCCC(C)C1CC[C@@]2(C)C3=C(CC[C@@]12C)C1(C)CCC(O)C(C)(C)C1CC3` (stereo partly specified), the Potency entry in test [4] and in test [2] was “inactive” throughout. In addition, the activity change, negative = inhibition in test [3] is 6.04% (inactive). The max response worked out at 10.4% in test [3] (setting [6]) and 15.7% in test [3] (setting [7]).
`COc1ccc(-c2oc3ccccc3c(=O)c2O)cc1OC`: the Potency entry in test [1], in test [4] and in test [2] was “inactive” throughout. For the same compound, the activity change, negative = inhibition in test [3] is 7.98% (inactive). In addition, the max response in test [3] (setting [6]) was determined as 6.61%; in test [3] (setting [7]), 24.2%.
Consider `CN1CCCC1CCO[C@@](C)(c1ccccc1)c1ccc(Cl)cc1` (stereo partly specified), for which the Potency entry in test [4] was “inactive”. For the same compound, the activity change, negative = inhibition in test [3] is -9.48% (inactive). The max response was -21.6% in test [3] (setting [6]) and -28.2% in test [3] (setting [7]).
In the case of `O=C(/C=C(\O)c1ccccc1)c1ccccc1O`, the Potency result in test [1], in test [4] and in test [2] was “inactive” each time. The activity change, negative = inhibition in test [3] was -15.7% (inactive). The max response is -12.9% in test [3] (setting [6]) and -24.5% in test [3] (setting [7]).
Regarding `NC(C(=O)NC1C(=O)N2C(C(=O)O)=C(Cl)CSC12)c1ccccc1` (stereo unspecified), the Potency entry in test [1], in test [4] and in test [2] was “inactive” throughout. In addition, the activity change, negative = inhibition in test [3] is 8.35% (inactive). In addition, the max response in test [3] (setting [6]) worked out at 18.8%; in test [3] (setting [7]), 24.9%.
For the compound `C=CC(C1=CC(=O)C(OC)=CC1=O)c1ccc(O)cc1` (stereo unspecified), the Potency entry in test [1], in test [4] and in test [2] was “inactive” throughout. Moreover, the activity change, negative = inhibition in test [3] is 12.9% (inactive). Moreover, the max response in test [3] (setting [6]) stood at 1.65%; in test [3] (setting [7]) it was 16.7%.
On to `CC(C)=CCc1c2c(c(O)c3c(=O)c(O)c(-c4ccccc4)oc13)C=CC(C)(C)O2`, for which the Potency entry in test [1], in test [4] and in test [2] was “inactive” throughout. In test [3], the activity change, negative = inhibition was 0.956% (inactive). The max response was -0.903% in test [3] (setting [6]) and -0.353% in test [3] (setting [7]).
On to `CCC(=O)N1CCc2cc(S(=O)(=O)NC(Cc3ccccc3)C(=O)NCc3cccc(OC)c3)ccc21` (stereo unspecified), for which, in test [5], the Potency was 12 µM (active).
Same read-out and setting: to `COc1ccc(C(=O)Nc2ccc3oc(-c4ccc(OC)cc4)nc3c2)cc1` belongs “inactive”; to `O=C(Nc1cccc(Cl)c1)Nc1ccccc1OCc1cc(=O)n2ccccc2n1`, “inactive”.
For `Cc1ncc(Cl)cc1NCc1ccc(C(=O)N[C@@H](CC2CCCC2)C(=O)NC2CC2)s1`, in test [5], the Potency is 15.1 µM (active).
As to `Cc1nn(CC(=O)NCCc2ccccc2)c(=O)c2c1sc1ccccc12`, in test [5], the Potency was 12 µM (active).
Still for that read-out and setting: the value for `COC(=O)c1c(SCC(=O)Nc2cc(C)cc(C)c2)[nH]c2ccccc2c1=O` was “inactive”.
As for `CC(C)=CCC/C(C)=C/COc1ccc2ccc(=O)oc2c1`, the Potency result in test [4] and in test [2] was “inactive” throughout. In addition, the activity change, negative = inhibition in test [3] was -1.25% (inactive). The figures for the max response in test [3] (setting [6]) and in test [3] (setting [7]) were 27.3% and 28.1%, respectively.
